# Hits are enriched below; roughly 12% of the tested compounds scored in any of these assays.
# JMJD2A Tudor inh: blocks the human JMJD2A Tudor domain; O75164; AlphaScreen JMJD2A-Tudor / H3K4me3 peptide binding; Potency, µM (highest dose often 114 µM), for inactives: at the highest dose activity change, negative = inhibition, hits mostly inhibitors; 390,000 compounds, 4.4% hits; AID 504339; further: on the % scale 0 is the no-effect control and ±100 the full control effect; nearly all actives have a fitted effect of over 50% in size
# BAZ2B block: BAZ2B (human) inhibition | Potency, µM (titrated, usually from 114 µM), inactives show at the highest dose activity change, negative = inhibition, usual class: inhibitors | AlphaScreen BAZ2B-H3K14Ac peptide displacement | 360,000 compounds, 4.4% hits | Q9UIF8; further: on the % scale 0 is the no-effect control and ±100 the full control effect; nearly all actives have a fitted effect of over 60% in size
#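 Protein-peptide AlphaScreen: BAZ2B 50 nM, b-H3K14Ac 50 nM, 1x PBS pH 7.4 + 0.01% Tween-20. Preincubation 30 min RT; cpd 30 min RT (top 110 uM); beads 20 min RT, light-protected.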
# Sfp inh: Sfp phosphopantetheinyl transferase inhibition. Biochemical Sfp PPTase activity, qHTS. Potency, µM, inactives show largest response in the series, negative = inhibition, most hits filed as inhibitors. 310,000 compounds, 3.5% hits. AID 1490;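 further: the enzyme is Sfp with the accession as filed and its product quenches rhodamine fluorescence; 0% = enzyme reaction without inhibitor and -100% = no enzyme wells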
#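 Fluorescence-quenching assay with 15 nM Sfp, 5 uM rhodamine-CoA and 12.5 uM BHQ-2-labelled ybbR peptide in pH 7.6 Hepes/MgCl2 buffer. Enzyme was pre-incubated with compound for 15 min at room temperature. Rate was taken from the 30-min fluorescence change (525/598 nm).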
# HP1b binding inh: inhibitors of HP1-beta chromodomain binding to methylated histone tails | P83916 | AlphaScreen HP1-beta / biotin-H3K9me3 peptide binding | Potency, µM (top dose mostly 114 µM), for the others: at the highest dose activity change, negative = inhibition, actives largely listed as inhibitors | 390,000 compounds, 0.56% hits; further: nearly all actives have a fitted effect of over 70% in size
# Target sequence (P83916 whole entry, looked up): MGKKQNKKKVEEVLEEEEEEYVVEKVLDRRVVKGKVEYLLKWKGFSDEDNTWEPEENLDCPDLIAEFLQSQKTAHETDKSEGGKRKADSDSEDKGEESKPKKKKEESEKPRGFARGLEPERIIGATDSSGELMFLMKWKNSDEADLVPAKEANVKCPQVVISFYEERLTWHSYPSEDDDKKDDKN
#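 AlphaScreen: HP1-beta (50 nM) preformed 30 min with biotin-H3(1-18)K9me3 peptide (50 nM) in PBS pH 7.4, 0.01% Tween-20. Compound added for 30 min at RT, then streptavidin donor/nickel chelate acceptor beads (10 ug/mL) for 30 min.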
# G9a inh: G9a (human) methyltransferase inhibition; AID 504332; G9a H3K9 monomethylation, AlphaScreen, 2 h; 350,000 compounds, 8.8% hits; Potency, µM (doses to about 102 µM), inactives show at the top dose activity, negative = inhibition, hits mostly inhibitors; Q96KQ7; further: on the % scale 0 is the no-effect control and ±100 the full control effect; nearly all actives have a fitted effect of over 75% in size
# Target sequence (Q96KQ7 913-1193 limits assumed): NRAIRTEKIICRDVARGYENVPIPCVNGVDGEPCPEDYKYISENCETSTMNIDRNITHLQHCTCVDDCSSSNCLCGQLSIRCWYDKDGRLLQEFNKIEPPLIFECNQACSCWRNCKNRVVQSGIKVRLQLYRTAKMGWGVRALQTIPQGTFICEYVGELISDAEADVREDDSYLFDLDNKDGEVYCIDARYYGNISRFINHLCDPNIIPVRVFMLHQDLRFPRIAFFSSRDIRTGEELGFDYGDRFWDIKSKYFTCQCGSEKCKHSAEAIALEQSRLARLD
#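 Enzyme 20 nM + cpd, 15 min RT; add b-H3K9 pep 500 nM / SAM 20 uM; 2 h RT; anti-H3K9me1 Ab 0.5 ug/mL + SA donor / anti-rabbit acceptor beads 20 ug/mL each, 10 min; AlphaScreen read.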
# TDP1 block: blocks human tyrosyl-DNA phosphodiesterase 1; Q9NUW8; recombinant TDP1, AlphaScreen DNA substrate cleavage; Potency, µM (top dose mostly 130 µM), inactives show top-dose activity change, negative = inhibition, usual class: inhibitors; 350,000 compounds, 0.28% hits; AID 485290; further: on the % scale 0 is the no-effect control and ±100 the full control effect; nearly all actives have a fitted effect of over 40% in size
#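 Here, a 5' biotin and 3' phosphotyrosine-FITC DNA oligonucleotide reports Tdp1 activity: intact substrate bridges AlphaScreen beads, while cleavage leaves a 3' phosphate and drops signal. All incubations at room temperature.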
# * hit, by the source's call; ? = inconclusive; · = no result given; [ ] = another dose, or the depositor's remark. The call rests on the fitted dose curve; in most records, active means well fitted curve in the direction sought with a large enough effect; inconclusive means small, poorly fitted or top-dose-only effect, or another doubt; inactive means no such curve, though single readings can be large; an effect the other way counts as inactive or inconclusive. Potency means the concentration at half of the fitted maximal effect.
SMILES,JMJD2A Tudor inh,BAZ2B block,Sfp inh,HP1b binding inh,G9a inh,TDP1 block
CC(C)(C)NC(=O)C(c1ccncc1)N(C(=O)Cn1nnc(-c2ccc(F)cc2)n1)c1ccccc1 (stereo unspecified),?,?,20µM*,-4%,22µM*,-6%
Cn1cnnc1SCC(=O)c1cc2ccccc2oc1=O,89µM*,?,-75%,-18%,?,·
O=C1S/C(=C/c2ccc(N3CCOCC3)o2)C(=O)N1Cc1c(F)cccc1Cl,-30%,4%,4.5µM*,39%,1.8µM*,7%
CC(C)c1ccc(NC(=O)[C@@H]2CCC(=O)N2C2OC(=O)c3ccccc32)cc1 (stereo partly specified),-14%,-5%,5%,23%,10%[12.7 µM],·
O=C(Nc1ccc(N2CCOCC2)cc1)C1=NN(c2ccccc2)C(=O)CC1,-19%,-34%,·,8%,45µM*,5%
O=C(CCCCCNC(=O)c1ccccc1)N/N=C/c1ccc(O)cc1O,-13%,-5%,14%,28%,78%[59 µM],11%
Cc1ccc(-n2cc(CN3CCN(C(=O)c4ncn[nH]4)CC3)c(-c3ccc(F)cc3)n2)cc1,-15%,-11%,16%,10%[57 µM],·,12%
COc1ccccc1NC(=O)Cn1c(=O)n(CCc2ccccc2)c(=O)c2sc3ccccc3c21,-13%,-11%,·,4%,-30%[59 µM],1%
CCOc1ccc(OCCC(=O)OCC(=O)Nc2ccc(N3CCOCC3)cc2)cc1,-24%,-30%,2%,20%,?,0%
O=C(CSc1ncnc2nc[nH]c12)c1ccccc1,-33%,?,16µM*,27%,?,2%
C/C(=N\Nc1ccc(C)c(Cl)c1)c1ccncc1,?,?,-4%,23%,22µM*,-1%
CN(C)S(=O)(=O)c1ccc(/C(O)=C2/C(=O)C(=O)N(Cc3cccnc3)C2c2ccco2)cc1 (stereo unspecified),?,?,-12%,15%,?,-11%
COc1ccc(N2CCN(C3CCCCC3NS(=O)(=O)c3ccc(Cl)cc3)CC2)cc1 (stereo unspecified),?,10µM*,8%,7%,·,6%
CCOc1ccc(NC(=O)c2ccc(F)c(S(=O)(=O)N(CC)Cc3ccccc3)c2)cc1,-14%,2%,·,34%,-4%[59 µM],8%
CCCCCSc1ncnc2c1sc1nc(N3CCOCC3)c3c(c12)CCCC3,0%,-2%,·,34%,-3%[59 µM],0%
O=C(Cc1c(F)cccc1Cl)Nc1cc(S(=O)(=O)N2CCOCC2)ccc1N1CCCC1,-10%,·,·,6%,·,2%
C[C@]12CCC(=O)C=C1CCC1C2C(O)C[C@]2(C)C1CC[C@]2(O)C(=O)COC(=O)CCC(=O)O (stereo partly specified),·,·,12%,·,-3%[2.33 µM],9%
O=C1N(Cc2cccc(Cl)c2)C[C@@H]2C[C@@H](c3c[nH]c4ccccc34)N3CCC[C@@]123,?,-31%,-17%,-30%,35µM*,·
COc1cc(CN(CCN(C)C)Cc2ccccc2)ccc1OCc1ccccc1,1µM*,40µM*,-18%,?,32µM*,·
O=C(Nc1ncccc1O)c1ccc2c(c1)OCCO2,25µM*,79µM*,·,5%,50µM*,1%
Cc1nc(C(=O)N(C)C)nn1-c1cc(Cl)ccc1Cl,-18%,-4%,3%,11%,12%[59 µM],2%
COc1cc(/C=N/n2cc(-c3ccccc3)[nH]c2=S)cc(OC)c1O,1.3µM*,-19%,20µM*,-25%,0.5µM*,4%
COc1ccc(CC(=O)Nc2cc(Cl)ccc2N2CCCC2)cc1,-26%,-10%,9%,11%,45µM*,2%
O=C(Cc1ccccc1)NCC(=O)N1CCc2ccccc2C1,-10%,8%,9%,21%,-11%,·
O=C1NC(Cc2ccccc2)C(=O)N1Cc1ccccc1 (stereo unspecified),-6%,·,·,13%[57 µM],·,·
SMILES,JMJD2A Tudor inh,BAZ2B block,Sfp inh,HP1b binding inh,G9a inh,TDP1 block
COc1ccccc1CNC(=O)c1cc(-c2ccccc2)n[nH]1,-8%,-1%,·,57%,?,6%
CC(C)n1c(SCC(=O)Nc2nncs2)nnc1-c1ccco1,56µM*,50µM*,20µM*,-12%,·,11µM*
N#Cc1c(Cl)cccc1-n1ccnc1,3%,0%,8%,35%,49%[12.7 µM],-3%
O=C(CN1CCc2ccccc2C1)NCc1ccco1,-14%,14%,7%,25%,?,6%
Cc1nc(SCC(=O)NCCN2C(=O)CSC2=O)nc(C)c1C,-10%,·,·,15%,·,1%
Cc1ccc(S(=O)(=O)N2CCN(CC3CC4C=CC3C4)CC2)cc1 (stereo unspecified),0.79µM*,18µM*,?,28µM*,7.9µM*,1%
COC(=O)c1cc(O)c(O)c(O)c1,20µM*,79µM*,?,?,40µM*,·
COc1ccccc1CN1C[C@@H]2C[C@@H](c3cccc(O)c3)N3CCC[C@@]23C1=O,?,-5%,-7%,25%,9%[0.501 µM],1%
O=C(CN1C(=O)NC2(CCCCCC2)C1=O)NCCc1ccccc1,-8%,5%,·,21%,-2%[2.33 µM],-3%[56.1 µM]
Cc1cc(C)c(NC(=O)c2sc3nc4c(cc3c2N)C(=O)CC(C)(C)C4)c(C)c1,-34%,?,-14%,16%,45µM*,8%
CCOc1cc(N2CCOCC2)c(OCC)cc1NC(=O)C1=COCCO1,-28%,-9%,·,14%,-11%[12.7 µM],-13%
COc1ccc(C/C(C)=N/NC(=S)Nc2ccc(C)c(C)c2)cc1,32µM*,1%,-6%,-30%,28µM*,3%
O=C1/C(=C2\C(=O)N(Cc3ccc(F)cc3)c3ccccc32)SC(=S)N1CCS(=O)(=O)O,10µM*,14µM*,-11%,?,?,·
CCCCN1CCc2nc(N3CCN(c4ncccn4)CC3)ncc2C1,79µM*,56µM*,·,20%,18µM*,6%

# Source: PubChem BioAssay (National Center for Advancing Translational Sciences (NCATS))
